Laboratory results reported in PubChem BioAssay.
Calls of active or inactive are those of the source.

Key:
[1] = E. coli DRC41 culture turbidity changes, primary screen, E. coli filamentation inducer project, strain DRC41, OD650, 48 h (AID 1152);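 also: E. coli MC1000 strain DRC41 lacking acrAB efflux pump and sulA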; conditions: E. coli DRC41 (acrAB sulA), higher = more signal, called active from +8 up or from −8 down
[2] = small-molecule binders of probe aLefty1, primary screen, biochemical, small-molecule microarray, 635/667 nm fluorescence (AID 1153); conditions: higher = more signal;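 also: score merges spot fluorescence with signal-to-noise ratio from the scanned slide images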
[3] = PSAC antagonists in infected red cells, primary screen, cell-based, P. falciparum Indochina, OD700, 1 h (AID 1154); conditions: P. falciparum Indochina infected RBC osmotic lysis, higher = more signal, called active from +8 up or from −8 down
[4] = PSAC antagonists in infected red cells, primary screen, cell-based, P. falciparum Indochina, OD700, 2 h (AID 1155);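 also: lysis reports solute entry through the parasite surface anion channel PSAC; channel blockers reduce lysis of infected cells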; conditions: P. falciparum Indochina infected erythrocytes, osmotic lysis OD700; higher = more signal, called active from +8 up or from −8 down
[5] = osmotic lysis modulators in infected erythrocytes, primary screen, PSAC antagonist project, cell-based, P. falciparum Indochina, OD700, 3 h (AID 1156); conditions: higher = more signal, called active from +8 up or from −8 down
[6] = PSAC antagonists in infected red cells, primary screen, cell-based, P. falciparum Indochina, OD700, 18 h (AID 1157); conditions: P. falciparum Indochina infected erythrocytes, osmotic lysis OD700, 18 h; higher = more signal, called active from +8 up or from −8 down
[7] = modulators of S6 phosphorylation in cells, primary screen, cell-based, A549, cytoblot, luminescence, serum-stimulated (AID 1158); conditions: A549 phospho-S6 cytoblot, 5 h, higher = more signal;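 also: serum-stimulated A549 lung adenocarcinoma cells; signal is phosphorylated S6 detected by cytoblot immunostaining with HRP secondary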
[8] = biological target: NADPH oxidase 2 (Homo sapiens) (UniProt P04839); experiment: NOX2-dependent H2O2 signal modulators, primary screen, NOX inhibitor project, cell-based, HEK293-NOX2, PMA-stimulated, Amplex Red fluorescence (AID 1159); conditions: 45 min, higher = more signal, called active from +8 up or from −8 down; also: test concentration not given here
[9] = biological target: NADPH oxidase 4 (Homo sapiens) (UniProt Q9NPH5); experiment: NOX4-dependent H2O2 signal modulators, primary screen, NOX inhibitor project, cell-based, HEK293-NOX4, tetracycline-induced, Amplex Red fluorescence (AID 1160); conditions: 45 min, higher = more signal, called active from +8 up or from −8 down
[10] = biological target: NADPH oxidase 5 (Homo sapiens) (UniProt Q96PH1); experiment: NOX5-dependent H2O2 signal modulators, primary screen, NOX inhibitor project, cell-based, HEK293-NOX5, Amplex Red fluorescence (AID 1161); conditions: HEK293-NOX5, ionomycin, 45 min, higher = more signal
[11] = A549 cell viability effects, profiling panel, calcein-AM fluorescence, 48 h, basal (AID 1162); conditions: higher = more signal; also: test concentration not given here
[12] = adipocyte viability effects, profiling panel, cell-based, 3T3-L1 adipocytes, calcein-AM fluorescence, 48 h, basal (AID 1163); conditions: 3T3-L1 adipocytes viability, higher = more signal; also: test concentration not given here
[13] = HepG2 cell viability effects, profiling panel, calcein-AM fluorescence, 48 h, basal (AID 1164); conditions: higher = more signal; also: test concentration not given here
[14] = MM1S cell viability effects, profiling panel, calcein-AM fluorescence, 48 h, basal (AID 1165); conditions: higher = more signal;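 also: viability of MM1S multiple myeloma cells under basal unstimulated conditions; test concentration not given here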
[15] = basal RPMI8226 viability, no added stimulus, profiling panel, cell-based, calcein-AM fluorescence, 48 h, PK04 Diversity Set (AID 1166); conditions: RPMI8226 myeloma viability, higher = more signal;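 also: cells grown under basal conditions without added stimulus; test concentration not given here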
[16] = basal HepG2 mitochondrial membrane potential changes, profiling panel, cell-based, JC-1 fluorescence, 24 h, 100 nL compound (AID 1167); conditions: higher = more signal; also: test concentration not given here
[17] = basal 3T3-L1 adipocyte mitochondrial potential changes, profiling panel, cell-based, JC-1 fluorescence, 3T3-L1 adipocytes, 24 h, 100 nL compound (AID 1168); conditions: JC-1 mitochondrial fluorescence, higher = more signal, called active from +8 up or from −8 down; also: test concentration not given here
[18] = basal RPMI8226 mitochondrial membrane potential changes, profiling panel, cell-based, JC-1 fluorescence, 24 h, 100 nL compound (AID 1169); conditions: RPMI8226 myeloma, JC-1 mitochondrial potential fluorescence, higher = more signal; also: test concentration not given here
[19] = basal MM1S mitochondrial membrane potential changes, profiling panel, cell-based, JC-1 fluorescence, 24 h, 100 nL compound (AID 1170); conditions: higher = more signal; also: test concentration not given here
[20] = A549 lung cancer cell viability effects, profiling panel, resazurin fluorescence, 24 h, PK04 Diversity Set (AID 1171); conditions: higher = more signal, called active from +8 up or from −8 down; also: test concentration not given here

Chain of NADPH oxidase 4 (Homo sapiens) (Q9NPH5 whole entry, looked up): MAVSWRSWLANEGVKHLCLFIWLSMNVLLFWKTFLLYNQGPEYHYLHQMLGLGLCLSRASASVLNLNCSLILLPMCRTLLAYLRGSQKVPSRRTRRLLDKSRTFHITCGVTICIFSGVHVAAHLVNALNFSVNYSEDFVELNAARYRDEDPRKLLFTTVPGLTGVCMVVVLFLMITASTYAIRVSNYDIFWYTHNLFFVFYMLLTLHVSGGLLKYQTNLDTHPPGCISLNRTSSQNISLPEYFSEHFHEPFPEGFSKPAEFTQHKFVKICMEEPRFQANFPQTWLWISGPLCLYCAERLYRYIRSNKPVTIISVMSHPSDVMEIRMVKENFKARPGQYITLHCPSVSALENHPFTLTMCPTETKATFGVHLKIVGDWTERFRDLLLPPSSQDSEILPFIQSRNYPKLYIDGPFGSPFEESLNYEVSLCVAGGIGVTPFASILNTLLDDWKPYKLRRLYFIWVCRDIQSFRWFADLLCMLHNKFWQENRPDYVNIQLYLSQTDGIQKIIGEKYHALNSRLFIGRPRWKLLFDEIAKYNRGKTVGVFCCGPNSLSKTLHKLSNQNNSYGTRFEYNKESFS
Chain of NADPH oxidase 5 (Homo sapiens) (Q96PH1 whole entry, looked up): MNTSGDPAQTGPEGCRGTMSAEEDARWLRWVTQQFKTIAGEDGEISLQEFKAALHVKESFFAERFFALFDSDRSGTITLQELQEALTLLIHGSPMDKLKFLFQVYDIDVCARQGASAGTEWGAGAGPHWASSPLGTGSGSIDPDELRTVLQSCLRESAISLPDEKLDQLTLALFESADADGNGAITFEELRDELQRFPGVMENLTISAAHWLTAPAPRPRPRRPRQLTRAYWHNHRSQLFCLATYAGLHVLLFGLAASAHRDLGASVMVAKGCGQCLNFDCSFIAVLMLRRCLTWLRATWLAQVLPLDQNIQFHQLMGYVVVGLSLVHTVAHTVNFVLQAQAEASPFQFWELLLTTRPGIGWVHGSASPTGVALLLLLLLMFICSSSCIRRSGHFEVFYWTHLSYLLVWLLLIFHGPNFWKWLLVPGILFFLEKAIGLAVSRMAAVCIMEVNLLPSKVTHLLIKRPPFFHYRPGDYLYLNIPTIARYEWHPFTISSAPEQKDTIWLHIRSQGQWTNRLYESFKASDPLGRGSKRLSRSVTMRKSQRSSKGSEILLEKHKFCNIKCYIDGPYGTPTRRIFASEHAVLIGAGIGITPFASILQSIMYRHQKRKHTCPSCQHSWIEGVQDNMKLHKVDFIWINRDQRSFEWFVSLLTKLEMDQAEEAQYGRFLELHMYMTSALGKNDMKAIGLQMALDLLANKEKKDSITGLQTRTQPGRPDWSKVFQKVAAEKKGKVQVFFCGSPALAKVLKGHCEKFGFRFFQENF
Chain of NADPH oxidase 2 (Homo sapiens) (P04839 whole entry, looked up): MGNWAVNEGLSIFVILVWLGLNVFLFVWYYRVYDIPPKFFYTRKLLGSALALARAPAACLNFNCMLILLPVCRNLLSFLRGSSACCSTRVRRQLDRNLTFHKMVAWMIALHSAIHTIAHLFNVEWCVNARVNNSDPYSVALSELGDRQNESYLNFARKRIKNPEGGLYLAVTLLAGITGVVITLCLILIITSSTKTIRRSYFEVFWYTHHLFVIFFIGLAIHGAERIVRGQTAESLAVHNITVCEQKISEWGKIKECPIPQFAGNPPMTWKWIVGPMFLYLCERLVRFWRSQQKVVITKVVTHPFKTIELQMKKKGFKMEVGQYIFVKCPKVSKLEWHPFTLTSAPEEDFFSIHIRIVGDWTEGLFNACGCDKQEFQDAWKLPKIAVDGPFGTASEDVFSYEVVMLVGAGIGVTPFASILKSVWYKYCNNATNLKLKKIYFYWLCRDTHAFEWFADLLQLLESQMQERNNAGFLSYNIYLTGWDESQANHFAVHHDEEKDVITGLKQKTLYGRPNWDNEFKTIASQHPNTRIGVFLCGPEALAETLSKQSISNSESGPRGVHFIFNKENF

Structure (SMILES) | z-score [1] | composite z-score [2] | z-score [3] | z-score [4] | z-score [5] | z-score [6] | z-score [7] | z-score [8] | z-score [9] | z-score [10] | z-score [11] | z-score [12] | z-score [13] | z-score [14] | z-score [15] | z-score [16] | z-score [17] | z-score [18] | z-score [19] | z-score [20]
CC(C)C[C@H]1NC(=O)[C@H](Cc2ccccc2)NC(=O)[C@@]23C(=O)N[C@@H](Cc4ccccc4)C2[C@H](C)[C@@]2(C)O[C@H]2C3/C=C/C/C=C\CNC1=O (stereo not given in full) | -1 (inactive) | -0.145 | 0.133 (inactive) | -0.209 (inactive) | 0.0708 (inactive) | -0.308 (inactive) | -0.129 | 1.05 (inactive) | 0.819 (inactive) | -1.37 | -0.0322 | 0.13 | -1.04 | -0.356 | -0.718 | -1.07 | 0.0338 (inactive) | 0.478 | 0.704 | 0.395 (inactive)
COCCCNC(=O)[C@@H]1c2ccccc2C(=O)N(Cc2cc(C(F)(F)F)cc(C(F)(F)F)c2)[C@H]1c1ccc(CO)cc1 | 0.144 (inactive) | 1.24 | 1.58 (inactive) | -0.0915 (inactive) | 0.532 (inactive) | 0.254 (inactive) | -0.348 | 0.175 (inactive) | 0.414 (inactive) | 1.54 | 0.301 | -0.458 | 0.519 | 0.514 | -1.74 | 0.983 | 0.385 (inactive) | -0.992 | 0.636 | -0.266 (inactive)
COC(=O)[C@@]1(Cc2ccc(F)cc2)[C@H]2c3cc(C(=O)N4CCCC4)n(CCO)c3C[C@H]2CN1C(=O)c1ccccc1 | -1.56 (inactive) | -0.193 | 2.59 (inactive) | 0.279 (inactive) | 1.48 (inactive) | 0.716 (inactive) | 0.871 | 0.54 (inactive) | 2 (inactive) | 0.15 | 0.448 | -0.35 | -0.885 | 0.309 | -0.929 | 1.04 | 0.379 (inactive) | -0.249 | -0.996 | 0.11 (inactive)
C=C(COC)/C(=C/C[C@@H](OC(C)=O)c1ccccc1OCCO)c1cc(C(=O)OC)ccc1OC | 0.0999 (inactive) | 0.0945 | 17.2 (active) | 2.52 (inactive) | 1.68 (inactive) | 1.04 (inactive) | -0.0651 | 0.857 (inactive) | -0.16 (inactive) | -1.46 | 1.2 | -2.49 | 0.5 | -3.3 | -0.866 | 0.751 | 0.00709 (inactive) | -0.338 | -0.875 | 0.368 (inactive)
COC(=O)[C@@]1(Cc2ccc(OC)cc2)[C@@H]2[C@@H](CC(=O)[C@H]2CC(=O)C(=O)N2CCCC2)CN1C(=O)c1ccccc1 | -1.17 (inactive) | 2.14 | 4.55 (inactive) | 0.989 (inactive) | 1.07 (inactive) | 0.986 (inactive) | 0.0676 | -0.204 (inactive) | 0.65 (inactive) | 0.26 | -0.515 | 0.745 | 0.681 | -2.61 | -2.94 | 0.74 | -1.62 (inactive) | -1.01 | -0.787 | -0.189 (inactive)
COc1ccc([Si](C)(C)[C@@H]2[C@@H](CC(=O)N(CCO)Cc3ccccc3)O[C@]3(C(=O)N(Cc4ccc(N5CCC5=O)cc4)c4ccccc43)[C@H]2C)cc1 | 1.12 (inactive) | -0.399 | 6.38 (inactive) | 0.924 (inactive) | -0.709 (inactive) | -1.27 (inactive) | 0.838 | 1.53 (inactive) | 1.41 (inactive) | 3.52 | -0.361 | 2.28 | -1.34 | -1.28 | -3.15 | 0.768 | 1.95 (inactive) | -0.944 | -0.83 | -1.37 (inactive)
C=CCC(OC(C)=O)[C@@H]1[C@@H](N(Cc2cccc3ccccc23)C(=O)c2ccc(-c3ccccc3)cc2)c2cc(OCCCO)ccc2N1C(=O)c1ccc2ccccc2n1 (stereo not given in full) | -0.688 (inactive) | 0.123 | 0.0025 (inactive) | -0.232 (inactive) | -0.44 (inactive) | -0.0821 (inactive) | 1.14 | -0.0242 (inactive) | 1.04 (inactive) | 1.48 | -0.421 | 0.587 | 0.589 | -0.848 | -0.842 | 1.08 | -0.12 (inactive) | 0.61 | -0.0192 | 0.701 (inactive)
Cc1ccc(F)cc1S(=O)(=O)N[C@@H]1CCN(Cc2ccc3[nH]ccc3c2)C1 | -5.9 (inactive) | -0.238 | 3.05 (inactive) | 0.843 (inactive) | 0.255 (inactive) | 0.673 (inactive) | -0.0977 | -0.163 (inactive) | -1.11 (inactive) | -1.96 | 0.173 | -0.939 | -0.696 | -3.43 | -1.63 | -1.33 | -0.261 (inactive) | 0.321 | -1.34 | -0.0035 (inactive)
O=C1O[C@H](c2ccccc2)[C@H](c2ccccc2)N2[C@H]1[C@@H](C(=O)N1CCN(c3ncccn3)CC1)[C@]1(C(=O)Nc3ccccc31)[C@H]2c1ccc(O)cc1 | 0.649 (inactive) | 0.0262 | 1.24 (inactive) | 1.01 (inactive) | -0.236 (inactive) | 1.01 (inactive) | 0.0782 | 0.898 (inactive) | -1.54 (inactive) | 1.65 | 0.947 | 1.36 | 0.406 | -1.28 | -4 | -1.26 | 1.04 (inactive) | -1.06 | 0.183 | 0.371 (inactive)
